Source: PubChem
PPARg SRC-1 ag: PPARgamma agonists recruiting SRC-1 coactivator, primary screen, biochemical; Peroxisome proliferator-activated receptor gamma (Homo sapiens), P37231; PPARgamma-SRC-1 coactivator recruitment biochemical assay; activation, % at 8 µM; 200,000 compounds, 0.41% hits; AID 631, 2007; in the data active = activation above about 19%
Target sequence (P37231 whole entry, looked up): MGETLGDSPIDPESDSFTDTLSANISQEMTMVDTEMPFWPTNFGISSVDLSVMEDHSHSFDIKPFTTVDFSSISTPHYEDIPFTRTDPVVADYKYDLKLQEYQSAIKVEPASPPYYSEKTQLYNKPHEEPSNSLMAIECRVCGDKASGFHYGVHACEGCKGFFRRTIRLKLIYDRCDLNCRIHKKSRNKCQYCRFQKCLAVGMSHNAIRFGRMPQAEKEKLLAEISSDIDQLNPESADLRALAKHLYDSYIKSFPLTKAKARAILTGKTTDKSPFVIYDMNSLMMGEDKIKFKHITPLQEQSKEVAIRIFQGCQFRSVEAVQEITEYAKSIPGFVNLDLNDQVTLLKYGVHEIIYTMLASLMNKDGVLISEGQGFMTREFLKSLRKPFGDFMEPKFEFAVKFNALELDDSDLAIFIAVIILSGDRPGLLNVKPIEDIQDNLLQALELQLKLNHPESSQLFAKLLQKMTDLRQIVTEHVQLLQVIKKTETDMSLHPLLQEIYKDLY
SRC1 TRFRET art: TR-FRET detection interference compounds, primary screen, artefact control for PPARgamma SRC-1 recruitment agonists, biochemical, TR-FRET emission ratio; TR-FRET detection artefact counter-screen; stronger effect = higher value; 99,000 compounds, 0.34% hits; TR-FRET ratio at 8 µM; AID 1051, 2008; in the data active = TR-FRET ratio above about 2300
SRC3 TRFRET art: TR-FRET detection interference compounds, artefact control for PPARgamma SRC-3 recruitment agonists, biochemical, TR-FRET ratio; AID 1048, 2008; 99,000 compounds, 0.39% hits; TR-FRET artefact counter-screen, PPARgamma/SRC-3 format; stronger effect = higher value; TR-FRET ratio at 8 µM
PPARg SRC3 recr: PPARgamma agonists recruiting SRC-3 coactivator, primary screen, biochemical; 200,000 compounds, 0.26% hits; AID 731, 2007; biochemical PPARgamma/SRC-3 coactivator recruitment assay; activation, % at 8 µM; Peroxisome proliferator-activated receptor gamma (Homo sapiens), P37231; in the data active = activation above about 23%
PPARg SRC2 recr: agonists of PPARg-SRC-2 recruitment, primary screen, biochemical, HTS | PPARgamma LBD-SRC-2 recruitment | activation, % at 8 µM | 200,000 compounds, 0.34% hits | Peroxisome proliferator-activated receptor gamma (Homo sapiens), P37231 | AID 1032, 2008; in the data active = activation above about 22%
TR-FRET SRC-2 ct: TR-FRET signal artefacts, primary screen, artefact control for PPARgamma SRC-2 agonist project, biochemical; TR-FRET artefact counter-screen; stronger effect = higher value; TR-FRET ratio at 8 µM; 200,000 compounds, 0.4% hits; AID 1049, 2008
PPARg SRC2 ag: agonists of PPARgamma SRC-2 coactivator recruitment, confirmation, biochemical, HTS | shares compounds with PPARg SRC3 recr | biochemical SRC-2 recruitment by PPARgamma | activation, % at 8 µM | 790 compounds, 52% hits | AID 1297, 2008; in the data active = activation above about 22%
PPARg SRC1 ag: PPARgamma agonists recruiting SRC-1 coactivator, confirmation, biochemical | shares compounds with PPARg SRC3 recr | PPARgamma–SRC-1 coactivator recruitment biochemical assay | activation, % at 8 µM | 790 compounds, 43% hits; in the data active = activation above about 20%
PPARg SRC3 conf: PPARgamma-driven SRC-3 coactivator recruitment agonists, confirmation, biochemical; shares compounds with PPARg SRC3 recr; biochemical PPARgamma-SRC-3 coactivator recruitment, agonist mode; activation, % at 8 µM; 790 compounds, 29% hits; in the data active = activation above about 24%
Numbers stand for hits; i = inactive; nt = not tested or not shown. Hits are enriched below; roughly 0.9% of the tested compounds scored in any of these assays. Rule as the data show it, unless noted: active = TR-FRET ratio above about 2000; inactive = the rest.

SMILES | PPARg SRC-1 ag | SRC1 TRFRET art | SRC3 TRFRET art | PPARg SRC3 recr | PPARg SRC2 recr | TR-FRET SRC-2 ct | PPARg SRC2 ag | PPARg SRC1 ag | PPARg SRC3 conf
O=C(CN1C(=O)NC2(CCCc3ccccc32)C1=O)Nc1cccc(S(=O)(=O)N2CCCCC2)c1 (configuration not stated) | i | i | i | i | i | i | nt | nt | nt
O=C(c1cc2c(s1)-c1ccccc1OC2)N1CCN(c2ccccc2)CC1 | 19 | nt | nt | i | i | 2061 | i | i | i
OCCSc1ncnc2c1oc1ccccc12 | i | nt | nt | i | 23 | i | 28 | 22 | i
COc1ccc(-c2oc3ncn4nc(Cc5ccccc5)nc4c3c2-c2ccc(OC)cc2)cc1 | 84 | nt | nt | i | 69 | 4122 | i | i | i
Cc1cc2cc(CNC(=O)c3ccc(S(=O)(=O)N4CCOCC4)cc3)ccc2n1C | 31 | nt | nt | 45 | i | 2210 | 35 | 29 | i
C/C(CC(=O)Nc1cccc(Cl)c1Cl)=N\NC(=O)c1ccccc1C | i | i | i | i | i | i | nt | nt | nt
O=C1NN(c2ccccc2)C(=O)/C1=C/c1ccc(Sc2cccc3ccccc23)o1 | 29.8 | 2739 | 2511 | i | 38.9 | 2448 | 25.4 | i | i
Cc1ccc(-c2nc3ccccc3c(=O)n2CCCN2CCOCC2)cc1 | i | nt | nt | i | i | i | nt | nt | nt
CC(C)C1Cc2c(C#N)c(N)sc(=S)c2CO1 (configuration not stated) | 33 | nt | nt | 47 | 39 | 2315 | i | i | i
Cc1ccc(-n2c(-c3ccccc3)n[nH]c2=S)cc1 | 20 | nt | nt | 27 | 35 | 2299 | 35 | 28 | 26
O=C(CSc1nc(O)c(C2CCCCC2)c(=O)[nH]1)N1CCOCC1 | i | i | i | i | i | i | nt | nt | nt
O=C(CSc1nc2ccccc2o1)Nc1nc2ccccc2s1 | i | nt | nt | i | i | i | nt | nt | nt
COC(=O)c1ccccc1C(=O)c1ccc2c(c1)NC(=O)CO2 | i | i | i | i | i | i | nt | nt | nt
O=C(CNC(=O)c1cccs1)OCC(=O)c1ccc2ccccc2c1 | i | nt | nt | i | i | i | nt | nt | nt
Cc1onc(-c2ccccc2Cl)c1C(=O)Nc1nn[nH]n1 | i | i | i | i | i | i | nt | nt | nt
CCOC(=O)N1CCN(C(=O)c2cc3c(s2)-c2ccccc2OC3)CC1 | 20 | nt | nt | 38 | i | i | i | i | i
Cn1c(N/N=C/c2c[nH]c3ccccc23)nc2ccccc21 | i | nt | nt | i | 24 | i | i | i | i
COC(=O)c1ccc(CSc2ncnc3c2oc2ccccc23)o1 | 56.4 | nt | nt | 50.4 | 28.6 | 1972 | 44.0 | 28.5 | 30.5
CCn1c(=O)cc(SCC(=O)Nc2ccc3c(c2)OCO3)c2ccccc21 | 24 | nt | nt | 32 | 47 | 2330 | 44 | 32 | 29
O=C(CSc1ncnc2c1oc1ccccc12)N1CCCc2ccccc21 | i | nt | nt | 39 | 40 | 1981 | 31 | 24 | i
